Screens (PubChem BioAssay)
In the library only some 4.6% were active in any assay of this set; here they are far more common.
TRHR enhancer – allosteric enhancers of human TRH receptor; P34981; TRHR cells, fluo-8 calcium fluorescence, EC20 TRH enhancement; enhancement, % at 2 µM; 360,000 compounds, 0.66% hits; in the data active = enhancement above about 30%
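TRHR-expressing cells loaded with fluo-8 calcium dye were read kinetically (ex 480/em 530) during compound addition, then stimulated with an EC20 of TRH (10 nM final). Enhancement of the Gq-mediated intracellular calcium response was scored.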
TRHR ag – agonists of human TRH receptor. 360,000 compounds, 0.18% hits. TRHR cells, calcium flux fluo-8, FDSS agonist mode. activation, % at 2 µM. AID 493084
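Fluo-8-loaded TRHR cells; 10 s baseline, compound added, kinetic Ca2+ fluorescence read 1/s, agonist mode.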
D1 agonist – agonists of human D1 dopamine receptor; HEK293 T-REx D1 cells, calcium flux, agonist mode; activation, % at 2 µM; 360,000 compounds, 1% hits; AID 504660
Target sequence (P21728 whole entry, looked up): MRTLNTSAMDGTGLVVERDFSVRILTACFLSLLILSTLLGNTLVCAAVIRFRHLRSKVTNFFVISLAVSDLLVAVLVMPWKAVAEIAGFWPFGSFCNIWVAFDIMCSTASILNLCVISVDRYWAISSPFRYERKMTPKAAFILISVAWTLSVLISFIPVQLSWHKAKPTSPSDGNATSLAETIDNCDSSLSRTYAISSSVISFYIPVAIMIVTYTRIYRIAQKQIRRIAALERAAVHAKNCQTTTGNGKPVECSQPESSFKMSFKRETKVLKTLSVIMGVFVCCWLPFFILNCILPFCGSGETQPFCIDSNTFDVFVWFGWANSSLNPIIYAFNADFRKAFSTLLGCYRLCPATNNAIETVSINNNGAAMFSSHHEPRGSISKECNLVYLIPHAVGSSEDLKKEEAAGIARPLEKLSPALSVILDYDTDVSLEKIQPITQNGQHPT
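Agonism was scored from calcium flux recorded over 180 s (1 read/s) after pintool compound addition, following a 10-cycle baseline. Cells were inducible force-coupled HEK293 TREx D1, plated overnight at 30 C and loaded with no-wash calcium dye.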
D1 PAM – enhances dopamine response at the human D1 receptor. P21728. HEK293 TREx D1 cells, calcium flux, dopamine EC20 potentiation. potentiation, % at 10 µM. 360,000 compounds, 0.036% hits; in the data active = potentiation above about 30%
D1 antagonist – antagonists of human D1 dopamine receptor. activity change, negative = inhibition, % at 10 µM. 360,000 compounds, 3.2% hits. AID 504652. HEK293 TREx D1 cells, calcium flux, dopamine EC80; stronger effect = lower value. P21728; in the data active = activity change below about -30%
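Tetracycline-induced HEK293 Trex D1 cells, force-coupled to calcium, dye-loaded; compounds added and read 180 s, then EC80 dopamine added and calcium flux tracked kinetically another 180 s.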
Epigenetic derep – regulators of epigenetic silencing causing reporter derepression in mouse cells. murine LDR cells, GFP reporter derepression, 30 h. Potency, µM (series often up to 53.9 µM), hits mostly activators. 280,000 compounds, 0.2% hits. AID 1865; active = well fitted activation curve with a large enough effect; also: nearly all actives have a fitted effect of over 60% in size
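GFP-positive cell count by laser-scanning cytometry (objects 20–120 um) after 30 h, 37 C compound exposure of murine LDR cells; reporter is CMV-GFP integrated at a silenced locus, inducible by HDAC or DNMT inhibitors.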
A number is an active result; 0 = inactive; ? = inconclusive; - = no result given; [ ] = dose if it differs, or a comment. Rule as the data show it, unless noted: active = activation above about 30%; inactive = the rest.

SMILES | TRHR enhancer | TRHR ag | D1 agonist | D1 PAM | D1 antagonist | Epigenetic derep
CC(=O)c1ccc(NC(=O)CSc2nc(=O)n(Cc3ccncc3)c3c2CCC3)cc1 | 0 | 0 | 0 | 0 | - | 0
CN(C)Cc1ccccc1-c1nc(N(C)Cc2ccco2)c2ccccc2n1 | - | - | - | - | - | 0
CCS(=O)(=O)N1CCc2cc(C(=O)Nc3cc(C(F)(F)F)ccc3Cl)ccc21 | 0 | 0 | 0 | 0 | 0 | 0
Cc1cc2[nH]c(=O)cc(-c3ccccc3)n2n1 | 0 | 0 | 0 | 0 | 0 | -
O=C(NC(=S)Nc1ccc(Cl)cc1)c1ccccc1 | 0 | 0 | 0 | 0 | -53 | 0
COc1ccc2cc(CCNS(=O)(=O)c3ccc(C)cc3)c(=O)[nH]c2c1 | 0 | 0 | 0 | 0 | 0 | 0
CC(C)(C(O)c1ccc([N+](=O)[O-])cc1)[N+](=O)[O-] (centres undefined) | - | - | - | - | - | 0
Cc1ccc(NC(=O)CCCSc2ccccc2)cc1S(=O)(=O)N1CCOCC1 | 0 | 0 | 0 | 0 | -40 | 0
CC(=O)NS(=O)(=O)c1ccc(NC(=O)C2c3ccccc3Oc3ccccc32)cc1 | 33.4 | 0 | 0 | 0 | 0 | 0
COc1cccc(N2CCN(C(=O)c3cnn(-c4ccccc4Cl)c3C3CCN(C(=O)OC(C)(C)C)CC3)CC2)c1 | 0 | 0 | 0 | 0 | -48.7 | 0
S=C(Nc1ccc(Cl)cc1)NC1CCN(Cc2ccccc2)CC1 | 38.3 | 0 | 39.4 | 0 | -78.1 | 0
CCc1cc2c(=O)c(-c3nc4ccccc4n3C)coc2c(CN2CCCCC2C)c1O (centres undefined) | 0 | 0 | 0 | 0 | 0 | -
CCOC(=O)C1CCCN(S(=O)(=O)Cc2ccccc2)C1 (centres undefined) | 0 | 0 | 0 | 0 | -64 | 0
CCCN(C(=O)CSc1nc2ccccc2n1CC)C1CCS(=O)(=O)C1 (centres undefined) | 0 | 0 | 0 | 0 | -30 | -
Cc1ccc(/C=C2\Sc3ccccc3C2=O)s1 | 0 | 0 | 0 | 0 | 0 | 0
Cc1cc([N+](=O)[O-])nn1Cc1ccc(C(=O)N/N=C/c2ccc(O)cc2O)cc1 | 0 | 0 | 0 | 0 | -32.7 | 0
COCCCNC(=S)N1CCN(c2nc(-c3ccccc3)cs2)CC1 | 0 | 0 | 0 | 0 | -33.2 | -
CNC(=S)N/N=C(\C)c1ccc(Cl)c(Cl)c1 | 0 | 0 | 0 | 0 | 0 | 0
CC(=O)N1c2ccc(S(=O)(=O)NCCC(=O)Nc3ccc(Br)c(C)c3)cc2CC1C (centres undefined) | 0 | 0 | 0 | 0 | 0 | 0
CC(C)CCCC(C)C1CCC2C3CC=C4CC(=O)CC[C@@]4(C)C3CC[C@@]12C (some centres undefined) | - | - | - | - | - | 0
CC(N)(Cc1ccc(O)c(O)c1)C(=O)O (centres undefined) | - | - | - | - | - | 0
O=C(Nc1ccc(O)cc1)N1CCOCC1 | 0 | 0 | 0 | 0 | -39.3 | -
COc1ccc(N(C(C)C(=O)NCCSCc2cccc(Cl)c2)S(C)(=O)=O)cc1 (centres undefined) | 0 | 0 | 0 | 0 | 0 | -
NC[C@@H]1O[C@@H](O[C@H]2[C@H](O)[C@H](O[C@@H]3O[C@H](CO)[C@@H](O)[C@H](N)[C@@H]3O)[C@@H](N)C[C@H]2N)[C@H](N)C[C@@H]1O | - | - | - | - | - | 0
[C-]#[N+]c1cc(-c2ccncc2)c(C)[nH]c1=O | - | - | - | - | - | 0
SMILES | TRHR enhancer | TRHR ag | D1 agonist | D1 PAM | D1 antagonist | Epigenetic derep
CC(CCOS(N)(=O)=O)c1ccccc1 (centres undefined) | 0 | 0 | 0 | 0 | 0 | -
CC(C)CSC1=NSC2=NC(=O)/C(=C\c3coc4ccccc4c3=O)C(=N)N12 | 0 | 51.0 | 240.2 | 0 | 0 | 0
CCc1cccc(NC(=O)CNS(=O)(=O)c2ccc3nc(C)sc3c2)c1 | 0 | 0 | 0 | 0 | 0 | 0
O=C(COc1ccccc1)NCCS(=O)(=O)N1CCN(c2ccccc2)CC1 | 0 | 0 | 0 | 0 | -35 | -
COC(=O)Cn1cccc1C(=O)c1ccccc1 | 0 | 0 | 0 | 0 | 0 | 0
CCCN(CCC)CC(O)Cn1cc(/C=C/C(=O)c2ccc(C)cc2)c2ccccc21 (centres undefined) | 0 | 0 | 133 | 0 | -42 | 0
Cc1cccc(-c2nc(CSc3nncn4c3cc3sccc34)c(C)o2)c1 | 0 | 0 | 0 | 0 | 0 | 0
COc1ccc(NC(=S)NCc2ccc(F)cc2)c(OC)c1 | 0 | 0 | 0 | 0 | -30.8 | -
O=C(CCCCn1c(=O)c2ccccc2n(Cc2ccccc2Cl)c1=O)NCc1ccc2c(c1)OCO2 | 0 | 0 | 0 | 0 | 0 | 0
Cc1ccc(C)c(S(=O)(=O)N2CCN(C(=O)c3ccc(OCc4c(C)noc4C)cc3)CC2)c1 | 0 | 0 | 0 | 0 | -31.0 | -
Cc1cc(C)c(Cn2c3ccccc3c3cnn(CC(=O)NCC(C)c4ccccc4)c(=O)c32)c(C)c1 (centres undefined) | 0 | 0 | 0 | 0 | 0 | 0
CC1=Nc2ccccc2/C1=C/c1sc(=N)n(-c2nccs2)c1O | 0 | 0 | 58 | 0 | 0 | ?
Cc1ccc(NC(=O)C(=O)NCC2OCCc3ccccc32)cc1 (centres undefined) | 32.6 | 0 | 0 | 0 | 0 | 0
CCCN(CCC)CCNC(=O)C1CCN(c2nc3ccc(CC)cc3s2)CC1 | 0 | 0 | 90 | 0 | -30 | 0
CN(CCOc1ccc(Cl)cc1)C(=O)c1ccc(S(=O)(=O)N2CCOCC2)cc1 | 0 | 0 | 0 | 0 | -39 | 0
CCOC(=O)c1sc(Nc2ccccc2Cl)nc1C | 0 | 0 | 0 | 0 | 0 | 0
N#C/C(=C\c1ccc(O)c(Br)c1)C(=O)N1CCCCC1 | 0 | 0 | 0 | 0 | 0 | -
O=C(CCC(=O)N(CC(=O)NC1CCCC1)C1CCCCC1)Nc1ccccn1 | 0 | 0 | 0 | 0 | -46.3 | 0
Cc1c(N(C)C)nc2ccccc2c1N | 0 | 0 | 0 | 0 | 0 | 0
CCc1ccc(NC(=O)Cn2c(=O)n(CCC(=O)NCCc3ccc(Cl)cc3)c(=O)c3ccccc32)cc1 | 0 | 0 | 0 | 0 | 0 | 0
COc1ccc(NC(=S)NCc2ccccc2Cl)c(OC)c1 | 0 | 0 | 0 | 0 | -32.6 | -
COc1ccc(C(=O)C2CCCN(Cc3cn[nH]c3-c3ccccc3)C2)cc1OC (centres undefined) | 0 | 0 | 0 | 0 | -30.5 | 0
CC(C)(C)c1ccc(C(=O)NCCc2csc3nc(-c4ccccc4F)nn23)cc1 | 0 | 0 | 0 | 0 | 0 | 0
O=C(Nc1ccc(S(=O)(=O)N(Cc2ccccc2)c2ccccc2)cc1)c1ccc([N+](=O)[O-])cc1 | 0 | 0 | 0 | 0 | 0 | 0
CCN(C(=O)C1CCCN(S(=O)(=O)c2c(C)noc2/C=C/N(C)C)C1)c1cccc(C)c1 (centres undefined) | 0 | 0 | 0 | 0 | 0 | 0
